Hits are enriched below; roughly 18% of the tested compounds scored in any of these assays.
DT40 TDP1 CPT: qHTS for Inhibitors of human tyrosyl-DNA phosphodiesterase 1 (TDP1): qHTS in cells in presence of CPT | chicken DT40 Tdp1-/-;hTDP1 cells + 20 nM CPT, ATP luminescence, 48 h | Potency, µM (series often up to 46.2 µM), without a hit: top-dose activity change, negative = growth inhibition, actives largely listed as inhibitors | 12% of 420,000 active; note: potency is the fitted concentration of half-maximal effect; % is set by controls: 0 for no effect and ±100 for the full control effect; nearly all actives have a fitted effect of over 55% in size
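Chicken DT40 Tdp1-/- cells stably complemented with human TDP1 were seeded at 400 cells/well in medium containing 20 nM camptothecin, exposed to pin-transferred compounds, and grown at 37 °C for at least 48 hr. Viability was read as ATP luminescence.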
HepG2 tox: qHTS for Inhibitors of TGF-b: Cytotox Counterscreen; HepG2 CAGA-GFP viability, ATP luminescence, 18 h; Potency, µM (top dose mostly 46.1 µM), inactives show at the top dose activity change, negative = cytotoxicity, actives largely listed as cytotoxic; 0.76% of 410,000 active; note: potency is the fitted concentration of half-maximal effect
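HepG2 CAGA-GFP cells (1000/well, DMEM with 1% FBS) received compound, then TGF-beta at 500 pg/mL final, and were incubated 18 hours at 37 degrees C. Viability was read by CellTiter-Glo luminescence. Media-only wells were set as complete cell-killing and DMSO as no toxicity.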
TGFb SMAD3 inh: qHTS for Inhibitors of TGF-b. HepG2 CAGA-GFP TGF-b/SMAD3 reporter, GFP fluorescence, 18 h; TGF-beta stimulated, 500 pg/mL final. Potency, µM (series often up to 46.1 µM), for the others: at the top dose activity, negative = inhibition, hits mostly inhibitors. 1.2% of 410,000 active. AID 588855, 2011; note: potency is the fitted concentration of half-maximal effect; % is set by controls: 0 for no effect and ±100 for the full control effect; nearly all actives have a fitted effect of over 65% in size
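Per well, imaged GFP fluorescence of HEPG2 CAGA-GFP cells gives the signal; cells get compound, then TGF-beta (500 pg/mL final), 18 h at 37 degrees C; %Activity versus -TGF-beta and +DMSO controls.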
TDP1 inh: qHTS Assay for Inhibitors of Tyrosyl-DNA Phosphodiesterase (TDP1). Tyrosyl-DNA phosphodiesterase 1 (Homo sapiens), Q9NUW8. recombinant TDP1, AlphaScreen DNA substrate cleavage. Potency, µM (titrated, usually from 130 µM), for the others: top-dose activity change, negative = inhibition, actives largely listed as inhibitors. 0.28% of 350,000 active. AID 485290, 2010; note: potency is the fitted concentration of half-maximal effect; % is set by controls: 0 for no effect and ±100 for the full control effect; nearly all actives have a fitted effect of over 40% in size
Target sequence (Q9NUW8 whole entry, looked up): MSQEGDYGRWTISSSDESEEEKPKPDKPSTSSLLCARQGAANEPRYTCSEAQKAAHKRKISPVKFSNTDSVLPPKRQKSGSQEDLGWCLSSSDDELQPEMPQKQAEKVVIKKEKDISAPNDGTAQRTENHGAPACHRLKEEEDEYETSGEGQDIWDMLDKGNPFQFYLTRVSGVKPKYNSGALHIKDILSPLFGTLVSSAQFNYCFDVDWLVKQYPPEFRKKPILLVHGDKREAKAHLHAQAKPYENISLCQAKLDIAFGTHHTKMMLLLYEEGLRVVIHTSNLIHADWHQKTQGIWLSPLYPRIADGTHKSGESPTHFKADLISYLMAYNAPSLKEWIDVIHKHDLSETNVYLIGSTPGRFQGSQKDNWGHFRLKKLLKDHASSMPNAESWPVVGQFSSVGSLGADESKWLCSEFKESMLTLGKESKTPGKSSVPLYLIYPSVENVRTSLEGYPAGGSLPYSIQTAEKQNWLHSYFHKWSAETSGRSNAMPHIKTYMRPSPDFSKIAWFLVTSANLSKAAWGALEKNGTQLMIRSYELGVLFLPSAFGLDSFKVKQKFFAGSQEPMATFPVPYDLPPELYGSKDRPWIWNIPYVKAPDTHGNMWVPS
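Here, a 5' biotin and 3' phosphotyrosine-FITC DNA oligonucleotide reports Tdp1 activity: intact substrate bridges AlphaScreen beads, while cleavage leaves a 3' phosphate and drops signal. All incubations at room temperature.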
DT40 TDP1 no CPT: qHTS for Inhibitors of human tyrosyl-DNA phosphodiesterase 1 (TDP1): qHTS in cells in absence of CPT; Potency, µM (titrated, usually from 46.2 µM), without a hit: top-dose activity change, negative = growth inhibition, hits mostly inhibitors; AID 686978, 2013; DT40 Tdp1-/- hTDP1 cells, no CPT, ATP luminescence, 48 h; 15% of 420,000 active; note: potency is the fitted concentration of half-maximal effect; % is set by controls: 0 for no effect and ±100 for the full control effect; nearly all actives have a fitted effect of over 55% in size
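Stably hTDP1-transfected Tdp1-null chicken DT40 cells were treated with library compounds minus camptothecin and grown for at least 48 hr at 37 °C, after which cellular ATP was quantified by luminescence.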
IL-1B inflam inh: qHTS for Inhibitors of Inflammasome Signaling: IL-1-beta AlphaLISA Primary Screen; 4.7% of 360,000 active; activity change, % at 57.5 µM; THP-1 LPS/ATP IL-1B secretion, AlphaLISA, 16 h; hits give low values; in the data active = activity change below about -50%; inconclusive = mostly about -30% to -49%; note: % is set by controls: 0 for no effect and ±100 for the full control effect
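Secreted IL-1B measured by AlphaLISA bead assay after 16 h compound exposure of THP-1 cells; compounds (final up to 57.5 uM) added 1 h before LPS (250 ng/mL) and ATP (1.25 mM) stimulation; lower signal means less secretion.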
* hit, by the source's call; ? = inconclusive; nt = no result given; ! = not confirmed by another sample; [ ] = another dose, or the depositor's remark. Unless noted, calls come from the whole dose curve; as a rule, active = well fitted curve in the direction sought with a large enough effect; inconclusive = small, poorly fitted or top-dose-only effect, or another doubt; inactive = no such curve, though single readings can be large; an effect the other way counts as inactive or inconclusive.

SMILES | DT40 TDP1 CPT | HepG2 tox | TGFb SMAD3 inh | TDP1 inh | DT40 TDP1 no CPT | IL-1B inflam inh
COc1ccc(Nc2cc(C(=O)NCc3cccnc3)c3ccccc3n2)c(OC)c1 | nt | nt | nt | 4.6% | nt | nt
CC1(C)C=Cc2cc3ccc(=O)oc3cc2O1 | 14.6µM*! | -6.8% | -7.3% | -10.2%[56.1 µM] | 8.2µM*! | -10.2
COc1ccc(C(=O)N2CCc3cc(OC)c(OC)cc3C2c2ccc(OC)c(OC)c2)cc1 (stereo not given) | ? | -9.4% | -15.9% | nt | ? | -51.3*
COc1ccc(C(C)=O)cc1Cn1c(C)c(C(=O)NCc2ccc(C(C)C)cc2)sc1=O | ? | -19.9% | ? | nt | ? | 26.2
COc1ccc(NC(=O)C(c2ccc(C#N)cc2)n2c(=O)c(-c3ccco3)nc3ccccc32)cc1 (stereo not given) | -17.7% | nt | nt | nt | -28.0% | -13.1
CCOC(=O)C1CCN(C(=O)Cn2nc(C)n3nc(-c4ccc(OC)cc4)cc3c2=O)CC1 | 23.1µM* | -29.0% | -2.0% | 0.4% | 20.6µM* | 9.0
COc1ccc(NC(=O)COC(=O)CCc2ccc(S(=O)(=O)N3CCOCC3)cc2)cc1OC | -4.9% | 2.9% | 24.5% | 2.1% | 1.1% | 3.0
COc1ccccc1NC(=O)COC(=O)CCC(=O)c1cccs1 | -35.1% | 1.3% | -8.7% | -7.4%[0.505 µM] | -2.1% | 20.3
CCOC(=O)C1CCN(C(=O)c2c(-c3ccccc3)noc2C)CC1 | 13.4% | -1.1% | -2.3% | 7.4% | -25.2% | -72.9*
CC1CN(CCOc2ccccc2C(C)C)CC(C)O1 (stereo not given) | -26.3% | -9.1% | -18.3% | nt | -17.5% | 18.7
CC(=O)N1CCN(S(=O)(=O)c2cccc(C(=O)N(Cc3ccccc3)c3ccc(C)cc3)c2)CC1 | ? | -53.6% | -4.5% | nt | ? | -6.7
O=C(Cc1cccs1)Nc1nnc(CCc2ccccc2)s1 | -14.7% | -14.6% | -11.1% | -2.2% | -29.9% | 12.9
COc1ccc(Cl)cc1Cn1c(C)c(C(=O)NCc2ccc3c(c2)OCCO3)sc1=O | ? | -1.8% | -6.0% | nt | 18.4µM* | -8.7
COc1ccc(-n2cc(C(=O)Oc3cc(C)cc(C)c3)c3ccccc3c2=O)cc1 | ? | -1.1% | 21.8% | 7.7% | ? | nt
CC(C)n1nccc1N(Cc1ccc(Br)cc1)S(=O)(=O)c1ccccc1 | 23.1µM* | -13.3% | ? | nt | ? | ?
CC(=O)Nc1cc(-c2ccc(C(=O)N3CCOCC3)cc2)cn2c(-c3cccc(C(C)=O)c3)cnc12 | ? | -2.5% | 13.5% | nt | 14.6µM* | ?
CCCn1nc(NC(C)=O)c2cc3cccc(C)c3nc21 | ? | -0.6% | -10.9% | nt | ? | 7.5
CCc1ccc(S(=O)(=O)c2nnn3c2nc(NC2CCCC2)c2sccc23)cc1 | 23.1µM* | -17.5% | 62.5% | 5.1% | ? | nt
CC(=C\c1ccccc1)/C=C1/SC(=S)N(CC(=O)O)C1=O | 4.0% | nt | nt | nt | -14.0% | nt
COc1ccc(CNC(=O)c2sc(=O)n(Cc3cc(C(C)=O)ccc3OC)c2C)cc1 | 23.1µM* | 22.3% | -10.1% | nt | 13µM* | -8.5
CCOc1ccc(C(=O)NCCc2sc(-c3ccc(C)cc3)nc2C)cc1 | 23.1µM* | -18.1% | 0.8% | 3.3% | ? | nt
O=[N+]([O-])c1cccc(-c2c(-c3ccccc3)ncc3ccc(F)cc23)c1 | 9.2µM* | -12.3% | -15.3% | 2.4% | 8.2µM* | 21.1
CCOC(=O)C(=O)NCC(c1cccs1)S(=O)(=O)c1ccc(Cl)cc1 (stereo not given) | -3.8% | 2.9% | -14.8% | 0.5% | 9.6% | 20.6
CCCC[C@@H]1C[C@H]1C(NS(=O)(=O)c1cccc2cccnc12)c1ccc(-c2ccccc2)cc1 (stereo not given in full) | nt | nt | nt | 10.5% | nt | nt
CCOC(=O)C1=CCN(S(=O)(=O)c2ccc(Cl)cc2)C1c1ccc(C)cc1 (stereo not given) | ? | -14.2% | -26.4% | nt | ? | 16.9
O=C(Nc1ccccc1)C1=C[C@H](c2csc3ccccc23)C[C@H](OCc2ccc(CO)cc2)O1 | 16.4µM* | -20.5% | ? | 6.4% | 16.4µM* | ?

Compound activity (PubChem BioAssay)
